# Experimental data: PubChem BioAssay (NCI)
# Compounds without any hit were thinned out: in the full panel of roughly 79,000, 15% have a hit. Unmarked numbers belong to inactive results. Active and inactive are the calls of the source. Cut-off read from the data, not from the text of the source: active = growth inhibition above about 70%; inactive = the rest.
# Key:
# [1] = NCI Yeast Anticancer Drug Screen. Data for the rad50 strain (AID 155);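 note: 0% = growth of vehicle-only cultures of the same strain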; conditions: S. cerevisiae rad50 strain growth inhibition; at 50.0 µM; hits give high values
# How it was run: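 A DNA repair-deficient yeast mutant serves as the test organism; compound-induced growth inhibition is calculated against vehicle-treated cells.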
# [2] = NCI Yeast Anticancer Drug Screen. Data for the mec2-1 strain (AID 157); conditions: S. cerevisiae mec2-1 strain, at 50.0 µM, hits give high values
# How it was run: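 Cells of the genetically defined mec2-1 yeast strain are incubated with test compound. Inhibition of growth is calculated against vehicle-treated controls.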
# [3] = NCI Yeast Anticancer Drug Screen. Data for the sgs1 mgt1 strain (AID 161);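 note: 0% = growth of cultures given vehicle only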; conditions: S. cerevisiae sgs1 mgt1 strain, at 50.0 µM, hits give high values
# How it was run: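 Mutant yeast exposed to compound; growth scored against vehicle-only wells.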
# [4] = NCI Yeast Anticancer Drug Screen. Data for the cln2 rad14 strain (AID 165);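 note: 0% = growth equal to vehicle treated cultures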; conditions: S. cerevisiae cln2 rad14 strain, at 50.0 µM, hits give high values
# How it was run: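 The screen exposed genetically defined yeast (cln2 rad14) to test compounds and scored growth inhibition relative to vehicle-treated controls.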
# [5] = NCI Yeast Anticancer Drug Screen. Data for the bub3 strain (AID 167); conditions: S. cerevisiae bub3 mutant strain, at 50.0 µM, hits give high values
# How it was run: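 Inhibition values come from growth of compound-treated mutant yeast normalised to vehicle-treated controls.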
# [6] = NCI Yeast Anticancer Drug Screen. Data for the mlh1 rad18 strain (AID 175); conditions: S. cerevisiae mlh1 rad18 strain growth inhibition; at 50.0 µM; hits give high values
# How it was run: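 Compound-treated yeast growth, normalised to vehicle controls. Strain bears defined DNA repair mutations.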
Structure (SMILES),growth inhibition [1],growth inhibition [2],growth inhibition [3],growth inhibition [4],growth inhibition [5],growth inhibition [6]
COc1ccc2nc(N/N=C/c3ccc(C)s3)cc(C)c2c1,22.3%,-1.75%,15.6%,24.4%,0.7%,24.6%
Cc1ccc(/C=N/Nc2nncc3ccccc23)s1,14.8%,16.1%,16.7%,21.2%,21.7%,38.5%
COC(=O)C(=O)C(C(=O)C(=O)Nc1ccccc1C(C)=O)c1nc2ccc(C(=O)c3ccccc3)cc2[nH]c1=O (stereo unspecified),25.9%,-6.6%,33.6%,28.6%,5.25%,24.5%
COC(=O)C(=O)C(C(=O)C(=O)Nc1ccc(Cl)c(Cl)c1)c1nc2ccc(C(=O)c3ccccc3)cc2[nH]c1=O (stereo unspecified),6.8%,-9.65%,-15.1%,5.95%,-3.05%,4.95%
Cc1ccc(F)cc1NC(=O)O/N=C(\Cl)C(C)C,-17.9%,-31.9%,-5.7%,3.85%,4.85%,55.6%
COC(=O)C(Cc1nc2ccccc2[nH]c1=O)C(=O)C(=O)Nc1cc(C(F)(F)F)ccc1Cl (stereo unspecified),5.3%,-18.5%,19.4%,4.65%,2.4%,11.4%
CN(C)c1ccc(/C=N/n2c(-c3ccccc3)nc3ccccc3c2=O)cc1,14.3%,14.2%,43.8%,13.4%,50.8%,-41%
COc1cc(N(CCC#N)CCC#N)ccc1/C(N=Nc1ccc(Cl)cc1)=N/NC(=O)c1cc(Br)ccc1O,7.6%,-7.45%,-6.45%,7.2%,17.8%,52%
CC(=Nc1ccncc1)C(C)=Nc1ccncc1,89.7% (active),93.6% (active),89.8% (active),88.8% (active),89.8% (active),88.7% (active)
CCC(C)C1(O)OC2CC3(C)OC(=CC3=O)/C(C)=C\C3OC(=O)C1(C)C32 (stereo unspecified),7.65%,-31.2%,37.5%,6.4%,-20.1%,-35.9%
N#Cc1nc(C(F)(F)F)oc1N,-2.6%,-1%,-0.95%,-7.85%,-3.3%,-42.4%
COC(=O)/C=C\C(C#N)(C#N)N=Cc1ccsc1,67.9%,75.5% (active),79.8% (active),29.6%,74% (active),87.6% (active)
COC(=O)c1cnn2c1n[n+]([O-])c1ccccc12,-36.3%,-36%,-33.1%,15.9%,-37%,-8%
O=C1NC(N/N=C\c2ccccc2)=N/C1=C/c1ccc(Cl)cc1,22.6%,0.75%,11.7%,17.8%,16.7%,-1.85%
O=C1c2ccccc2-c2c1c1ccccc1c(=O)n2CCO,76.8% (active),43.7%,60.4%,60.6%,51.9%,62.8%
CCCCCCCCCC(O)CC(=O)c1c(O)cccc1O (stereo unspecified),69.8%,77.2% (active),82.8% (active),86.2% (active),82.1% (active),78.7% (active)
Cc1ccc2c(/C=C/c3ccc(N(C)C)cc3)ccc(C(C)C)cc1-2,-5.4%,-41.3%,19.1%,1.75%,-22.2%,-53.2%
CC1(C)C2CCC1(CS(=O)(=O)O)C(=O)C2 (stereo unspecified),-14%,-6.6%,-12.4%,-58.4%,-4.65%,-1.2%
Clc1ccc(C2C3COc4ccccc4C3=NN2c2ccccc2)cc1 (stereo unspecified),-26.1%,-29.9%,-14.8%,0.5%,-29.5%,-13.3%
Cc1ccc(NC(=O)/C(=N\NC(N)=O)c2c(O)c3ccccc3[nH]c2=O)cc1,1.45%,4.6%,-10.5%,7.85%,-3.05%,-33%
N#Cc1n[nH]n(-c2ccccc2)c1=O,-26.3%,-10.8%,17.3%,-11.7%,-21%,-13.7%
O=C(O)c1n[nH]nc1Cl,-5.9%,0.7%,5.35%,-4.2%,-6.15%,19.2%
CC1=CC(=O)c2ccc(C)cc2C1=O,-8.9%,-24.4%,-6.9%,-18.9%,-0.4%,5.85%
C1CCCCNCCC1,-22.8%,-22.2%,-56.5%,-3.4%,-26.7%,-27.3%
Clc1ccc(C2NN=C3c4ccccc4OCC32)cc1 (stereo unspecified),-7.85%,-24.1%,-3%,7.85%,1.3%,17.2%
C=CC1=C(C)C2=NC1=CC1=NC(=C(CC)/C1=C\O)C=C1N=C3C(=C1C)C(=O)[C@H](C(=O)OC)C3=C1NC(=C2)[C@@H](C)[C@@H]1CCC(=O)O,-19.7%,0.7%,4.1%,9.15%,-4.35%,-15.9%
